# Assay outcomes from PubChem.
# ALOX12 inh: inhibitors of human 12S-lipoxygenase ALOX12 | actives 1.1% (n = 580,000) | Potency, µM (highest dose often 108 µM), for inactives: top-dose activity change, negative = inhibition, hits mostly inhibitors | P18054 | AID 1671190 | purified 12hLO, xylenol orange hydroperoxide absorbance; further: potency means the concentration at half of the fitted maximal effect
# Target sequence (P18054 whole entry, looked up): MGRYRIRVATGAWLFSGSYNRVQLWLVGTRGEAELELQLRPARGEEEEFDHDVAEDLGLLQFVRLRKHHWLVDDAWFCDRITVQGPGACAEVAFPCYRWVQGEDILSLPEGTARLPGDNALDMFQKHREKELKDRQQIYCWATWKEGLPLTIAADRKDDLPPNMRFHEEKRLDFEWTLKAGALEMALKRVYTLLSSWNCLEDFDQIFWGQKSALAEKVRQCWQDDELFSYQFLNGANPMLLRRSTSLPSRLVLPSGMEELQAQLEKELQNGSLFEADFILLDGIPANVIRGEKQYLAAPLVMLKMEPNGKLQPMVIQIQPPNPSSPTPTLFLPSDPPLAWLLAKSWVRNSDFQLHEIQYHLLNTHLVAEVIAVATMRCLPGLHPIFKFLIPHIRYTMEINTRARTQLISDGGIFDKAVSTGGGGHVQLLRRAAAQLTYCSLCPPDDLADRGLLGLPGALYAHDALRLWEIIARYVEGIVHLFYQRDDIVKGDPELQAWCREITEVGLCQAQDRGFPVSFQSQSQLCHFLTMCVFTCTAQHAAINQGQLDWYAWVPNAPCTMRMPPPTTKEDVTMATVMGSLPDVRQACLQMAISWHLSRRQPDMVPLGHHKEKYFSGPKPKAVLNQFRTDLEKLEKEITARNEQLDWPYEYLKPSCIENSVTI
#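 Purified human 12hLO (150 nM final) in 25 mM Hepes, 0.01% Triton X-100, pH 7.0 was preincubated 15 min at room temperature with compound. Then 40 uM arachidonic acid was added, 30 min. Hydroperoxide was read by Fe-XO absorbance ratio 573/405 nm.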
# IL-1B inflam inh: inflammasome signaling inhibition, IL-1 beta readout; THP-1 LPS/ATP IL-1B secretion, AlphaLISA, 16 h; stronger effect = lower value; activity change, % at 57.5 µM; actives 4.7% (n = 360,000); in the data active means activity change below about -50%; inconclusive means mostly about -30% to -49%
#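 Secreted IL-1B measured by AlphaLISA bead assay after 16 h compound exposure of THP-1 cells; compounds (final up to 57.5 uM) added 1 h before LPS (250 ng/mL) and ATP (1.25 mM) stimulation; lower signal means less secretion.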
# DT40 TDP1 no CPT: qHTS for Inhibitors of human tyrosyl-DNA phosphodiesterase 1 (TDP1): qHTS in cells in absence of CPT; DT40 Tdp1-/- hTDP1 cells, no CPT, ATP luminescence, 48 h; Potency, µM (highest dose often 46.2 µM), for the others: at the highest dose activity change, negative = growth inhibition, actives largely listed as inhibitors; actives 15% (n = 420,000); AID 686978, 2013; further: potency means the concentration at half of the fitted maximal effect; nearly all actives have a fitted effect of over 55% in size
#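 Cells were dispensed at 400 per well, compounds added by pin tool, plates incubated ≥48 hr at 37 °C, then CellTiter-Glo added for 30 min at room temperature before luminescence reading. Line: DT40 Tdp1-/- complemented with hTDP1; camptothecin omitted.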
# HT1080NT lethal: kills 2HG-producing HT-1080-NT fibrosarcoma cells; AID 686970; actives 1.6% (n = 360,000); HT-1080-NT fibrosarcoma viability, CellTiter-Glo ATP luminescence, 48 h; Potency, µM (top dose mostly 46.1 µM), for inactives: at the top dose activity, negative = less viability, usual class: cytotoxic;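 further: NT is the 2HG producing partner of a matched IDH1 knockdown line; potency means the concentration at half of the fitted maximal effect; 0% = DMSO-treated cells and -100% = media-only wells without cells; nearly all actives have a fitted effect of over 55% in size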
#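 HT-1080-NT; 750 cells/well; 5% FBS RPMI; 48 h compound, 37 degrees C; CellTiter-Glo luminescence; curve fitting and curve-class assignment.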
# HT1080 IDH1KD tx: toxicity to HT-1080 IDH1 knockdown cells (counter line); AID 686971; HT-1080 IDH1 knockdown viability, ATP luminescence, 48 h; actives 2% (n = 360,000); Potency, µM (series often up to 46.1 µM), for the others: at the top dose activity, negative = toxicity, most hits filed as cytotoxic;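 further: potency means the concentration at half of the fitted maximal effect; 0% = DMSO wells and -100% = cell-free medium wells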
#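 Cytotoxicity counter-line: IDH1KD HT-1080, 48 h, CellTiter-Glo. Curves classed by r2, magnitude and activity.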
# TDP1 cell CPT: DT40-hTDP1 cell growth loss with CPT; Potency, µM (highest dose often 46.2 µM), without a hit: at the top dose activity change, negative = growth inhibition, actives largely listed as inhibitors; actives 12% (n = 420,000); chicken DT40 Tdp1-/-;hTDP1 cells + 20 nM CPT, ATP luminescence, 48 h; further: potency means the concentration at half of the fitted maximal effect; nearly all actives have a fitted effect of over 55% in size
#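 Chicken DT40 Tdp1-/- cells stably complemented with human TDP1 were seeded at 400 cells/well in medium containing 20 nM camptothecin, exposed to pin-transferred compounds, and grown at 37 °C for at least 48 hr. Viability was read as ATP luminescence.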
# * marks the source's active call; other numbers are inactive results; ? = inconclusive; . = not tested or not shown; [ ] = remark or other dose. Only a selection was taken, and hits are over-represented in it overall. Unless noted, the call rests on the fitted dose curve; in most records, active means well fitted curve in the direction sought with a large enough effect; inconclusive means small, poorly fitted or top-dose-only effect, or another doubt; inactive means no such curve, though single readings can be large; an effect the other way counts as inactive or inconclusive. Unless noted, on the % scale 0 is the no-effect control and ±100 the full control effect.
SMILES,ALOX12 inh,IL-1B inflam inh,DT40 TDP1 no CPT,HT1080NT lethal,HT1080 IDH1KD tx,TDP1 cell CPT
CC(=O)N(CCC1(CCC(C)C)CCOC(C)(C)C1)Cc1ccco1 (stereo not drawn),-29%,.,.,.,.,.
CCCCC(=O)NC(c1cccc([N+](=O)[O-])c1)c1c(OC(C)=O)ccc2ccccc12 (stereo not drawn),0%,-17,?,-30%,?,?
O=C1CC(c2cccnc2)c2cc3c(cc2N1)OCCO3 (stereo not drawn),8%,5,-14%,-2%,0%,1%
COc1ccc(Cl)cc1C(=O)NCc1nc(-c2cccc(C)c2)no1,-6%,.,-26%,.,.,?
O=c1cc(CN2CCN(c3ccccc3)CC2)c2cc(O)c(-c3ccccc3)cc2o1,-13%,24,10µM*,-2%,-3%[9.24 µM],5.8µM*
CCC1Oc2ccc(NS(=O)(=O)c3ccccc3)cc2CN(Cc2ccc(F)cc2)C1=O (stereo not drawn),14µM*,.,.,.,.,.
CCc1ccc2[nH]c3nc(SCC(=O)NNC(=O)c4ccc(C(C)(C)C)cc4)nnc3c2c1,-11%,-59*,16µM*,5%,-4%,21µM*
CC(C)CN1CCN(C(=O)CCC[C@@H]2[C@H]3CCCN4CCC[C@@H](CN2C(=O)c2ccccc2)[C@@H]34)CC1,97%,.,.,.,.,.
COCCNC(=O)c1ccc(OC2CCN(C/C=C/c3ccc(F)cc3)CC2)c(Cl)c1,17%,.,.,.,.,.
CC(C(=O)NCC1CCCO1)N1C(=O)COc2ccc(C(=O)COc3cccc(Cl)c3)cc21 (stereo not drawn),54%,.,.,.,.,.
COC(=O)c1cc(NC(=O)c2cc(-c3ccccc3Cl)oc2C(F)(F)F)ccc1N1CCOCC1,-2%,?,21µM*,-21%,?,?
O=C(NCC(c1cccnc1)N1CCN(c2ccccc2)CC1)c1ccco1 (stereo not drawn),9%,19,-4%,6%,8%,-6%
CC(=O)Nc1ccc(CNC[C@H]2Cn3cc(-c4ccc(C)cc4)nc3CO2)cc1,32%[176 µM],.,.,.,.,.
O=C(Nc1ccc(C(F)(F)F)cc1)N[C@H]1CC[C@@]23CCCN2C(=O)CCC[C@H]3C1Cc1ccccc1 (stereo partly drawn),-18%,.,.,.,.,.
CCCCCc1c(-c2ccccc2OC)ncn1CCc1ccccc1OC,-47%,-95*,5.2µM*,16µM*,16µM*,5.2µM*
CCCCc1c(-c2ccccc2OC)ncn1Cc1ccc([N+](=O)[O-])cc1,-7%,.,.,.,.,.
OC(CNCc1ccccc1)COCc1ccc(Cl)cc1 (stereo not drawn),-14%,-14,-5%,-27%,-16%,7%
CCCC(C(=O)NC1CCCC1)N(C(=O)c1snc(C(N)=O)c1N)c1ccc(OCC)cc1 (stereo not drawn),-15%,-59*,21µM*,1%,0%,-20%
Cc1cccc(CCNC(=O)c2noc(-c3ccc4c(c3)OCO4)n2)c1,-1%,.,.,.,.,.
O=C(Cn1ncc2c1-c1ccccc1OC2)N1CCN(Cc2ccccc2)CC1,5%,-6,?,-4%,-3%,?
CCCCn1nnnc1C(c1cc2ccccc2o1)N(C)CCc1ccccc1 (stereo not drawn),1%,25,21µM*,-20%,-22%,?
O=C(Nc1ccc(-n2ccc(C(F)(F)F)n2)cc1)Nc1cccc(Cl)c1,0%,.,.,.,.,.
O=C(c1c[nH]c(C(=O)C(Cl)(Cl)Cl)c1)c1ccc(F)cc1Cl,-4%,-63*,13µM*,-13%,26µM*,?
CCN(CC)CCCN(C(=O)c1ccccc1F)c1nc(-c2ccc(OC)cc2)cs1,-1%,-65*,?,18µM*,?,?
CCOC(=O)c1cc2c(=O)n3ccccc3nc2n(Cc2ccco2)c1=NC(=O)c1cccc(OC)c1,-12%,-55*,?,-15%,-18%,?
SMILES,ALOX12 inh,IL-1B inflam inh,DT40 TDP1 no CPT,HT1080NT lethal,HT1080 IDH1KD tx,TDP1 cell CPT
COc1ccc(/C=N/NC(=O)c2cc(-c3ccccc3OC)nc3ccccc23)cc1COC(C)=O,46%[57.4 µM],-28,14µM*,-21%,-13%,10µM*
C[C@H](CO)N1C[C@H](C)[C@@H](CN(C)Cc2ccc(-c3ccccc3)cc2)Oc2c(NS(=O)(=O)c3ccccc3)cccc2C1=O,0%,?,18µM*,-12%,-9%,21µM*
O=C(/C=C/c1ccccc1)NC(=S)NNC(=O)c1ccco1,220%,63,21µM*,-15%,-8%,?
CCCCCCC(=O)OCC,-4%[176 µM],.,.,.,.,.
COC(=O)C1=C(C)NC(C)=C([N+](=O)[O-])[C@@H]1c1ccccc1C(F)(F)F,?,.,30µM*,.,.,30µM*
COc1ccc(Cl)cc1NC(=O)C1CSC(c2ccncc2)=N1 (stereo not drawn),40%,-3,?,-9%,-6%,21µM*
CCNC(=O)CSc1nc(C2CC2)nc2ccccc12,4%,.,.,.,.,.
Cc1ccc(Oc2ncccc2NC(=O)CC2(CC(=O)O)CCCC2)c2c1CCC2,0%,.,-25%,-14%,1%,3%
O=C(NC(c1ccc(F)cc1)c1ccc2ccccc2n1)C1CCN(Cc2ccc3ccccc3n2)CC1 (stereo not drawn),16µM*,-21,18µM*,?,23µM*,?
Cc1cc(-n2c(C)nc3ccccc3c2=O)ccc1NC(=O)c1ccccc1[N+](=O)[O-],-19%,.,16µM*,.,.,18µM*
CN(Cc1cccnc1)Cc1ccccc1C(F)(F)F,59%[176 µM],.,.,.,.,.
COc1ccc(C)cc1NC(=O)C1CCC(CNS(=O)(=O)c2ccc3c(c2)CCCC(=O)N3)CC1 (stereo not drawn),-22%,.,4.6µM*,.,.,9.2µM*
CCn1cc(-c2ccc(OC)cc2)cc1C(=O)NCCN1CCN(C)CC1,2%,.,.,.,.,.
O=C(O)/C(=C\c1ccc(Cl)c([N+](=O)[O-])c1)c1ccc(S(=O)(=O)N2CCCC2)s1,18µM*,6,18%,1%[9.24 µM],0%,2%
O=[N+]([O-])c1ccc(O)c(/C=N/Nc2ccc(Cl)nn2)c1,3%,58,1.2µM*,?,0.21µM*,1.2µM*
CCOC(=O)/C=C1\CN(Cc2cc(OC)c(OC)c(OC)c2)S(=O)(=O)c2ccccc21,-7%,0,6.5µM*,?,-10%,10µM*
CC1(C(=O)NCc2ccccc2Br)CCN1Cc1c(F)cccc1F (stereo not drawn),-10%,-21,?,-13%,-18%,?
CCOC(=O)c1c(C)nc2ccc(C)cn12,-15%,-12,?,8%,-2%,-29%
Cc1ccc(OCCNC(=O)[C@H]2O[C@@H](n3cnc4c(N)ncnc43)[C@H](O)[C@@H]2O)cc1C,-4%,-6,-28%,-5%,0%,-23%
COc1cccc(CN2CCc3c(cc(C(=O)Nc4cccc(C)c4C)n3C)C2)c1,-7%,.,.,.,.,.
CN(C)c1ccc(CN2CCC(C(=O)NC(c3ccc(F)cc3)c3ccc4ccccc4n3)CC2)cc1 (stereo not drawn),?,-54*,23µM*,15µM*,?,?
COc1ccccc1NC(=O)NC[C@H]1O[C@H](Cc2cc(-c3cccc(O)c3)on2)CC[C@@H]1O,48%,.,.,.,.,.
C=C1SC(Nc2c(C)cccc2C)=NC12CCCCC2,?,.,?,-17%,-11%,?
